From PubChem BioAssay (Tox21)
Where “and” joins values, the source holds several entries; their conditions need not be identical. Equal entries are not always repeated. Results filed as inconclusive are left out. Calls of active or inactive are those of the source. Calls follow the shape of the dose curve; as a rule, active = well fitted activation curve with a large enough effect in the repeat runs; inconclusive = weak or mixed curves; inactive = flat fitted curve, though single readings scatter.

Assay: A CellTox Green Cytotoxicity Assay to monitor cytotoxicity in HepG2 cells - 16 hour (AID 1224876); also: nearly all actives have a fitted effect of over 45% in size
Details: CellTox Green fluorescence; series mostly up to 76.8 µM; cytotoxicity increase: at the top concentration
Excerpt: National Center for Advancing Translational Sciences [NCATS]
NIH Chemical Genomics Center [NCGC]
U.S. Environmental Protection Agency [EPA]
National Institutes of Environmental Health Sciences [NIEHS]
National Toxicology Program [NTP]
Cell-based models are critical for drug discovery. Determining the natural cytotoxic effects resulting from test compounds is an essential research activity. A CellTox Green Cytotoxicity Assay to monitor cytotoxicity in real time of continues cell culture during 40 hours of the compound treatment was used to screen Tox21 10K library compounds in HepG2 cells. CellTox Green Cytotoxicity Assay is a nonlytic, homogeneous, biofluorescent method to measure cytotoxicity in cell culture after experimental manipulation. The assay system uses a proprietary asymmetric cyanine dye that is excluded from viable cells but preferentially stains the dead cell's DNA. […] Viable cells produce no appreciable increases in fluorescence. Therefore, the fluorescence signal produced by the binding interaction with dead cell DNA is proportional to cytotoxicity.
The mixture of HepG2 cell suspension and reagents were dispensed at 600cells/6 ul/well in 1536-well tissue culture treated black solid bottom plates using a Multidrop dispenser. After the assay plates were incubated at a 37 C/5% CO2 incubator for 5 hours, 23 nL of compounds dissolved in DMSO, positive and negative controls was transferred to the assay plate by a pintool work station. The plates were incubated at 37 C for 40 hours. The fluorescence intensity were measured at 0h, 8h, 16h, 24h, 32h and 40h time points using ViewLux plate reader during compound treatment.
% is scaled to controls: 0 for no effect and ±100 for the full control effect; potency is read from the fitted curve at half-maximal effect.

SMILES | cytotoxicity increase | Potency
C=C/C=C/C=C/CCCCC | -3.81% [at 15.8 µM] (inactive) | –
CCCCCCCCCCCCN(CCO)CCO | – | 43.5 µM (active)
O=S(=O)(O)CCCN1CCOCC1 | -11.6% (inactive) | –
C/C=C/CO | 6.77% (inactive) | –
CO[Si](CCCNCCNCCN)(OC)OC | -5.98% (inactive) | –
CN1CN(C)CN(C)C1 | -6.28% (inactive) | –
C=CC(C)(CCC=C(C)C)OC(=O)/C=C/c1ccccc1 (stereo not given) | – | 27.5 µM (active)
Brc1ccccn1 | -9.53% (inactive) | –
CCc1ccc(O)c(C(C)(C)C)c1 | – | 43.6 µM (active)
COC(=O)C1=C(C)NC(C)=C(C(=O)OCCCN2CCC(c3ccccc3)(c3ccccc3)CC2)C1c1cccc([N+](=O)[O-])c1 (stereo not given) | 0.205% [at 35.3 µM] (inactive) | –
C(=C/c1ccccc1)/c1ccccc1 | 7.77% (inactive) | –
CSc1ccc2c(c1)N(CCC1CCCCN1C)c1ccccc1S2 (stereo not given) | – | 54.7 µM (active) and 26.8 µM (active)
CCN=C1C=CC(=C(c2ccc(N(CC)CC)cc2)c2ccc(N(CC)CC)cc2)c2ccccc21 | – | 19.4 µM (active)
C=C[C@](C)(O)CC[C@@H]1[C@@]2(C)CCCC(C)(C)[C@@H]2CC[C@@]1(C)O | – | 54.9 µM (active)
CC(C)(C)CC(C)(C)c1ccccc1O | – | 24.7 µM (active)
CCCC(=O)OCC(COC(=O)CCC)OC(=O)CCC | 9.23% (inactive) | –
Clc1cccnc1 | -2.32% (inactive) | –
COc1cccc(OC)c1O | -5.69% (inactive) | –
CCC(=O)CC(C)CC (stereo not given) | 5.23% [at 0.29 µM] (inactive) | –
CCCCCCCCCCCCCc1ccccc1 | -21.9% [at 35.3 µM] (inactive) | –

SMILES | cytotoxicity increase | Potency
O=CC1CC1 | -5.88% (inactive) | –
C[Si](C)O[Si](C)C | 2.4% (inactive) | –
Cc1ccc(CCn2c3c(c4cc(Cl)ccc42)CN(C)CC3)cn1 | 26.2% [at 35.3 µM] (inactive) | –
CCCCCCCC(=O)OCC | 5.69% (inactive) | –
S=P(N1CC1)(N1CC1)N1CC1 | 4.7% (inactive) | –
O=C1OC(OC(=O)c2cccnc2Nc2cccc(C(F)(F)F)c2)c2ccccc21 (stereo not given) | -0.155% [at 35.3 µM] (inactive) | –
CC1(C)C(=O)N(CO)C(=O)N1CO | -0.243% (inactive) | –
C[Si](C)(C)Cl | -0.779% (inactive) | –
CN1[C@@H]2CC[C@H]1CC(OC(=O)C(CO)c1ccccc1)C2 (stereo not given in full) | – | inactive
C/C=C/c1ccc(OC)c(OC)c1 | 0.421% (inactive) | –
CCCCOc1ccc(C(=O)CCN2CCCCC2)cc1 | – | 19 µM (active)
[O]=[Zr] | -16.9% (inactive) | –
CC1CNCC(C)O1 (stereo not given) | -9.5% (inactive) | –
CCOC(=O)N1CCC(=C2c3ccc(Cl)cc3CCc3cccnc32)CC1 | 21% (inactive) | –
O=Nc1ccc(NO)cc1 | -11.3% (inactive) | –
CCN(CC)CCSC(=O)C(c1ccccc1)c1ccccc1 | 15.4% [at 35.3 µM] (inactive) | –
CC(=O)Nc1ccc(O)cc1 | – | inactive
CCc1c(C(=O)O)c(=O)cnn1-c1ccc(Cl)cc1 | -8.68% (inactive) | –
CC(C)=CCCC(C)CCOC(=O)C(C)C (stereo not given) | -0.881% (inactive) | –
Cc1c(C(=O)O)cccc1[N+](=O)[O-] | -3.7% (inactive) | –
